PI4K2A block: inhibitors of human PI4K2A; Q9BTU6; purified PI4K2A, ADP-Glo luminescence, 1 h; stronger effect = lower value; activity change, negative = inhibition, % at 76.9 µM; actives 0.13% (n = 420,000); AID 1346378; in the data active means activity change below about -50%; inconclusive means mostly about -30% to -49%;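 further: -100% = wells without enzyme as full effect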
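In this quantitative HTS, ADP production by PI4K2A was quantified luminescently after 1 h at ambient temperature; 100 microM adenosine served as plate-quality control.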
GCN5L2 inh: blocks human GCN5L2 histone acetyltransferase; Q92830; GCN5L2 HAT assay, ThioGlo1 CoA-SH fluorescence; Potency, µM (top dose mostly 58.9 µM), without a hit: at the highest dose activity change, negative = inhibition, actives largely listed as inhibitors; actives 0.21% (n = 390,000); further: potency means the concentration at half of the fitted maximal effect
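Preincubate 20nM GCN5L2 with compound 15 min, RT → add 50uM ThioGlo1 + 75uM H3(1-25) + 70uM acetyl-CoA → read fluorescence 0 and 20 min. Primary qHTS; fluorescent artifacts likely.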
PLK1 PBD block: PLK1 (human) polo-box domain binding inhibition; Plk1 PBD binding of FITC phosphopeptide, fluorescence polarization; AID 720504; Potency, µM, for inactives: max response, negative = inhibition, most hits filed as inhibitors; actives 2.8% (n = 360,000); further: potency means the concentration at half of the fitted maximal effect; series mostly up to about 57 µM; nearly all actives have a fitted effect of over 65% in size
GLS inh: blocks human kidney-isoform glutaminase activity; Potency, µM (doses to about 45.5 µM), without a hit: at the top dose activity change, negative = inhibition, hits mostly inhibitors; GLS enzymatic activity, qHTS titration; AID 624170; actives 0.21% (n = 410,000); O94925; further: potency means the concentration at half of the fitted maximal effect
Target sequence (O94925 whole entry, looked up, canonical isoform): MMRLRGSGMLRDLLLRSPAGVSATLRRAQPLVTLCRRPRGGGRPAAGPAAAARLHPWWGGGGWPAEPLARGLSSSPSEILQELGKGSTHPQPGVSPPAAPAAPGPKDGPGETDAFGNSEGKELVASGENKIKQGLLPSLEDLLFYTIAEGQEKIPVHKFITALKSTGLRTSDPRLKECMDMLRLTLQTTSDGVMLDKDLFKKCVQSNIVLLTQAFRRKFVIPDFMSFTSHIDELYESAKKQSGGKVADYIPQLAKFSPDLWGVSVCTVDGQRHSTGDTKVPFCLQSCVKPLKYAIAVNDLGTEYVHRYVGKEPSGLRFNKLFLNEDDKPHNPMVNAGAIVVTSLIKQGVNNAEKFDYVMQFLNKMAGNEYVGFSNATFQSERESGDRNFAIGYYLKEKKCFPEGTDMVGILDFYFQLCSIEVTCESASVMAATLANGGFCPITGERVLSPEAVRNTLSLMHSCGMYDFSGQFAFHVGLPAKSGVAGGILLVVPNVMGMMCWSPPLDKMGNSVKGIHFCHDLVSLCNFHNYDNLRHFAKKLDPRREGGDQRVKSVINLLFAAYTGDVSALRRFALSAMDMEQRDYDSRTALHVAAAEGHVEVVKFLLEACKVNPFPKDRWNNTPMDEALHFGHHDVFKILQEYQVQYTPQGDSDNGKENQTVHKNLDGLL
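Human kidney-isoform GLS in 45 mM KH2PO4 pH 8.2, 0.02% Tween-20, with compound, started with 1mM L-Glutamine (added stock). Glutamate oxidase/HRP/Amplex red coupled fluorescence read at start and after 30 min at RT.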
VDR inh: inhibitors of human vitamin D receptor | VDR-SRC2-3 peptide fluorescence polarization, 2 h | Potency, µM, inactives show max response, negative = inhibition, most hits filed as inhibitors | actives 0.93% (n = 400,000); further: potency means the concentration at half of the fitted maximal effect
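Fluorescence polarization assay measuring small-molecule disruption of VDR binding to the coregulator peptide SRC2-3. Compounds were pin-transferred (23 nl) into the reagent mix and incubated 2 h at room temperature before reading.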
An asterisk follows results filed as active; ? = inconclusive; · = no result given. An excerpt weighted towards active compounds, which were near 3.1% of everything screened. Unless noted, the call rests on the fitted dose curve; in most records, active means well fitted curve in the direction sought with a large enough effect; inconclusive means small, poorly fitted or top-dose-only effect, or another doubt; inactive means no such curve, though single readings can be large; an effect the other way counts as inactive or inconclusive. Unless noted, on the % scale 0 is the no-effect control and ±100 the full control effect.

SMILES | PI4K2A block | GCN5L2 inh | PLK1 PBD block | GLS inh | VDR inh
Cc1ccc(S(=O)(=O)N(C)CC(=O)OCC(=O)NC(=O)Nc2ccc3c(c2)OCCO3)cc1 | -6.8 | -7.9% | 26.7µM* | 18.6% | ?
Cn1c(=O)c(=O)n(C)c2cc(S(=O)(=O)NCc3ccc(Cl)cc3)ccc21 | -2.2 | -3.0% | 10.6µM* | ? | ?
Cn1c(SCC(=O)OCc2ccccc2)nnc1-c1ccco1 | 0.9 | -2.0% | -8.2% | 1.3% | -18.6%
O=C(OCCN1C(=O)c2cccc3c(N4CCOCC4)ccc(c23)C1=O)c1ccc(Cl)cc1Cl | -4.5 | -7.4% | 18.9µM* | ? | 6.9%
COc1ccc(Cc2nnc(NCCO)[nH]c2=O)cc1 | 1.8 | 0.7% | 3.7% | -14.3% | -3.3%
Oc1ccc(/C=N/NC(=S)Nc2cccnc2)cc1O | -0.9 | -5.7% | -28.3% | 5.01µM* | 5.7%
COc1ccc(/C=N/NC(=O)CN(c2ccc(OC)cc2)S(=O)(=O)c2ccccc2)cc1 | 2.5 | -10.7% | 26.7µM* | 33.1% | -17.4%
Cc1ccc(NC(=O)CCS(=O)(=O)c2ccc(Br)s2)cc1 | 5.3 | -8.3% | 26.7µM* | 1.9% | -14.4%
O=C1/C(=C/c2ccncc2)SC(=S)N1Cc1ccccc1 | 3.6 | -17.3% | ? | 4.4% | 70.8µM*
Cc1cc2c(c(C)c1Cl)C(c1ccc3c(c1)OCO3)CC(O)(c1ccccc1)O2 (stereo unspecified) | · | · | · | · | -11.2%
Cc1ccc(N2C(=O)CC(N3CCN(c4ccc(F)cc4)CC3)C2=O)c(C)c1 (stereo unspecified) | -2.0 | -5.9% | 4.7% | 9.4% | 15.4%
COC(=O)C1CN(C2CCCC2)CCS(=O)(=O)N1Cc1ccc(Cl)cc1 (stereo unspecified) | 1.9 | · | · | · | ·
COc1ccc(-c2nc(-c3ccccn3)no2)cc1 | -73.8* | 1.9% | -20.9% | 7.4% | -4.5%
CCCSc1nc(-c2ccc(OC)cc2)cc(-c2ccccc2OC)c1C#N | -1.1 | 2.2% | · | -4.3% | ?
COC(=O)[C@]12C[C@H](CC(=O)NCc3ccc(OC)c(OC)c3)C(=O)N(Cc3ccc(Cl)cc3Cl)C1=C[C@H](COCc1ccccc1)O[C@@H]2C | 1.7 | · | · | · | ·
O=C(CSc1nc2ccccc2c(=O)n1CC1CCCO1)NCc1ccc2c(c1)OCO2 (stereo unspecified) | -1.3 | -3.5% | 26.7µM* | -5.9% | -19.6%
O=S(=O)(Nc1ncccn1)c1ccc(Cl)cc1 | -6.7 | -0.2% | -5.4% | 0.8% | -4.6%
CCN(CC)S(=O)(=O)c1cccc(C(=O)N[C@H](C(=O)Nc2nc3ccccc3s2)C(C)C)c1 | 4.5 | -3.5% | 0.8% | -5.2% | -11.1%
O=C(CSc1nncn1-c1ccccc1)N1CCCC1 | -1.5 | -2.0% | -14.1% | -15.6% | 27.1%
COCCCn1c(C(=O)Nc2ccc3c(c2)OCO3)cc2c(=O)n3ccccc3nc21 | -2.5 | -6.9% | 2.99µM* | ? | ?
Cc1nc2ccccc2n1Cc1ccccc1 | 3.4 | -6.2% | -4.8% | -5.1% | 15.3%
CCOC(=O)C(=CNc1ccc(Cl)cn1)C(=O)OCC | 2.0 | -1.3% | -7.2% | 8.0% | -11.7%
Nc1cc(S(=O)(=O)Nc2cc(Cl)ccc2Cl)ccc1N1CCOCC1 | -13.2 | -21.9% | 1.89µM* | ? | 35.5µM*
COc1cc(C(=S)N2CCOCC2)ccc1OS(=O)(=O)c1ccc(Cl)cc1 | -10.5 | -11.4% | ? | -1.8% | -12.6%
COc1ccccc1NC(=O)CCNS(=O)(=O)c1ccc2[nH]c(=O)oc2c1 | -0.9 | -2.3% | 29.9µM* | 7.2% | ?
SMILES | PI4K2A block | GCN5L2 inh | PLK1 PBD block | GLS inh | VDR inh
CCC1(C)Cc2c(C#N)c(N)n(N)c(=S)c2CO1 (stereo unspecified) | -7.7 | -3.9% | 26.7µM* | 29.5% | -19.8%
Cc1csc(NC(=O)CSc2nc3[nH]ncc3c(=O)[nH]2)n1 | -4.0 | -0.1% | 21.2µM* | 29.0% | ?
CCOC(=O)[C@@]12CN(C(=O)OC(C)(C)C)CC=C1N(Cc1ccc(OC)cc1)C(=O)[C@H]2CC(=O)NCCCOC | -1.1 | · | · | · | ·
O=c1[nH]cnc2c1sc(=S)n2-c1ccccc1 | -8.0 | -29.7% | 7.52µM* | -18.4% | ?
O=C(CNS(=O)(=O)c1ccc([N+](=O)[O-])cc1)N/N=C/c1ccc(O)cc1O | 1.4 | 4.1% | -11.4% | 12.6µM* | -16.5%
CN(CC(=O)Nc1cccc(F)c1)C(=O)CSc1ccccc1F | -3.7 | -10.3% | 23.8µM* | -1.1% | -0.1%
CC[C@@]1(c2ccccc2C)C(=O)N(C(=O)OC)N1C(=O)OC | 6.3 | -3.2% | 10.6µM* | 33.9% | ?
C[C@H]1C2CC(OC(=O)Nc3cccc(Cl)c3)C(C2)[C@H]2CCCCN21 (stereo partly specified) | 0.1 | · | · | · | ·
C=CCC(C=C)S(=O)(=O)c1ccc(C)cc1 (stereo unspecified) | 0.2 | -2.7% | -0.6% | 5.0% | -1.9%
CCC(C)Sc1cccc(-c2nc3ccc(C)cn3c2NC2CCCCC2)c1 (stereo unspecified) | 0.0 | ? | 4.9% | -7.3% | 3.7%
O=C(NNC(=O)c1ccc(Cl)cc1Cl)c1csc(-c2cccnc2)n1 | 3.0 | -1.9% | -9.0% | 10.8% | -3.8%
O=S(=O)(c1cc2ccccc2s1)n1c(CN2CCOCC2)nc2ccccc21 | 2.2 | · | · | · | ·
Cc1ccc(S(=O)(=O)N(CC(=O)N/N=C/c2ccccc2C(=O)O)c2cc(Cl)cc(Cl)c2)cc1 | 10.5 | -20.9% | 42.3µM* | ? | -19.8%
CC(=O)OCCn1c2nc(=O)[nH]c(=O)c-2nc2cc(C)c(C)cc21 | -13.6 | ? | 0.844µM* | -11.3% | -18.0%
COc1cc(-c2nnc(SCC(=O)N3C(C)CCCC3C)o2)cc(OC)c1OC (stereo unspecified) | 4.2 | · | · | · | ·
Oc1ccc(/C=N/Nc2ccc(Cl)nn2)c(O)c1O | -6.7 | -4.9% | 16.8µM* | ? | -1.6%
O=c1c2ccccc2nnn1Cc1ccc(F)cc1 | -0.7 | 0.2% | -25.7% | -3.6% | -12.3%
COc1ccc(/C=C2/C(=O)N(Cc3ccccc3)N=C2C)cc1 | -9.5 | -1.9% | ? | -3.3% | ?
CCCCCCCCNS(=O)(=O)/C=C/c1ccccc1CNC(=O)OC(C)(C)C | -4.0 | · | · | · | ·
CN(C)c1ccnc(-c2ccccc2C(F)(F)F)n1 | · | -6.7% | · | · | -25.5%
CCc1c(C)nc(N2CCN(c3ccc(Cl)cc3)CC2)[nH]c1=O | -0.7 | -11.5% | 23.8µM* | -8.1% | ?
COC(=O)c1ccccc1O | · | -21.1% | · | -15.8% | 5.9%
COc1cccc(-n2sc3c(c2=S)-c2cc(OC)ccc2NC3(C)C)c1 | -7.3 | -5.1% | 1.7% | 7.1% | -8.7%
Cc1cc(=O)[nH]c(SCC(=O)Nc2cccc(Cl)c2F)n1 | 1.5 | · | · | · | ·
O=C(Nc1ncc(Cc2ccccc2)s1)C1CCN(C(=O)c2ccco2)CC1 | · | · | · | · | -19.0%
NC(=O)/C(=N\OC(=O)c1ccco1)c1nc(-c2ccc(Br)cc2)cs1 | 14.5 | 3.1% | 5.32µM* | 30.3% | -16.1%

From PubChem BioAssay
